From PubChem BioAssay (Tox21)
Several values for one entry are separate records, joined by “and”; a condition that tells them apart may be missing. Equal values may be shown once. More than one record can exist for a structure, and the calls need not agree. Activity calls are given as the source filed them. Unless noted, calls follow the shape of the dose curve; as a rule, active = well fitted curve in the direction sought with a large enough effect in the repeat runs; inconclusive = weak or mixed curves; inactive = no such curve, though single readings can be large; an effect the other way counts as inactive or inconclusive.

Columns and labels:
[1] = qHTS assay to identify small molecule antagonists of the thyroid receptor (TR) signaling pathway - cell viability counter screen (AID 743064); also: nearly all actives have a fitted effect of over 50% in size; also: potency is read from the fitted curve at half-maximal effect
Summary of the method: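 GH3.TRE-Luc rat pituitary cells carrying a TRE-luciferase reporter were treated with compound plus 1 nM T3 (final) for 23.5 h at 37 °C. Viability was then read in the same wells by CellTiter-Fluor fluorescence after a further 30 min.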

[2] = qHTS assay to identify small molecule antagonists of the thyroid receptor (TR) signaling pathway (AID 743065); also: nearly all actives have a fitted effect of over 55% in size; also: potency is read from the fitted curve at half-maximal effect
Summary of the method: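 GH3.TRE-Luc rat pituitary cells carrying two TR response elements driving luciferase were plated for 4 h, given compound plus 1 nM T3 (final), and incubated 23.5 h at 37 C. ONE-Glo luminescence measured reporter inhibition; CellTiter-Fluor fluorescence tracked cytotoxicity.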

[3] = tested on: thyroid hormone receptor (rat, GH3 cells); experiment: qHTS assay to identify small molecule agonists of the thyroid receptor (TR) signaling pathway (AID 743066; calls by dose curve)
[4] = target: Estrogen receptor (Homo sapiens) (UniProt P03372); experiment: qHTS assay to identify small molecule antagonists of the estrogen receptor alpha (ER-alpha) signaling pathway (AID 743069; active = well fitted curve in the direction sought with a large enough effect in the signal ratio in the repeat runs, not every such curve was filed as active; inconclusive = weak or mixed curves, or effect the other way; inactive = no such curve, though single readings can be large or run the other way; the % refers to the signal ratio)
Summary of the method: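 A 17beta-estradiol challenge was applied right after compound transfer to ER-alpha-UAS-bla HEK293 cells previously kept in charcoal-stripped serum. Plates stood 18 hr at 37C and 5% CO2; fluorescence was read following 2 hr FRET substrate loading at room temperature.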

[5] = qHTS assay to identify small molecule antagonists of the estrogen receptor alpha (ER-alpha) signaling pathway - cell viability counter screen (AID 743074; calls by dose curve;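 also: HEK293 cells carrying ER-alpha-UAS-bla reporter stimulated with 17beta-estradiol; nearly all actives have a fitted effect of over 45% in size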; also: potency is read from the fitted curve at half-maximal effect)
[6] = target: Estrogen receptor (Homo sapiens) (UniProt P03372); experiment: qHTS assay to identify small molecule agonists of the estrogen receptor alpha (ER-alpha) signaling pathway (AID 743075; calls by dose curve;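 also: HEK293 GripTite cells with ER-alpha and UAS-driven beta-lactamase reporter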; also: potency is read from the fitted curve at half-maximal effect)
[7] = qHTS assay to identify aromatase inhibitors - cell viability counter screen (AID 743084);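 also: cells stimulated with testosterone during compound exposure; nearly all actives have a fitted effect of over 55% in size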
[8] = target: Aryl hydrocarbon receptor (Homo sapiens) (UniProt P35869); experiment: qHTS assay to identify small molecule that activate the aryl hydrocarbon receptor (AhR) signaling pathway (AID 743085);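 also: HG2L7.5c1 human HepG2 liver cells with stably integrated DRE-driven firefly reporter; nearly all actives have a fitted effect of over 15% in size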
Summary of the method: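 HepG2 cells (HG2L7.5c1) stably carrying a firefly luciferase reporter driven by 20 dioxin responsive elements were exposed to compound for 24 h at 37C after a 5 h settling period; luminescence rise (ONE-Glo) indicated activation.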

[9] = qHTS assay to identify small molecule that activate the aryl hydrocarbon receptor (AhR) signaling pathway - cell viability counter screen (AID 743086);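 also: HepG2 liver cells carrying the AhR DRE luciferase reporter; nearly all actives have a fitted effect of over 45% in size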
Summary of the method: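 HepG2-AhR-luc (HG2L7.5c1) cells, 4000/well, were preincubated 5 h at 37C, exposed to compound in qHTS format for 24 hr at 37C, then given CellTiter-Fluor for 30 min; viability was read as fluorescence in the reporter wells.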

[10] = target: Peroxisome proliferator-activated receptor gamma (Homo sapiens) (UniProt P37231); experiment: qHTS assay to identify small molecule agonists of the peroxisome proliferator-activated receptor gamma (PPARg) signaling pathway (AID 743094; active = well fitted activation curve with a large enough effect in the signal ratio in the repeat runs, not every such curve was filed as active; inconclusive = weak or mixed curves, or effect the other way; inactive = no such curve, though single readings can be large or run the other way; the % refers to the signal ratio)
Summary of the method: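 Agonism was assessed in a beta-lactamase reporter system, HEK293H cells with a stably integrated UAS-bla construct under PPARg control; the 17 h treatment at 37C preceded a 1 h room-temperature FRET substrate read.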

[11] = target: Peroxisome proliferator-activated receptor gamma (Homo sapiens) (UniProt P37231); experiment: qHTS assay to identify small molecule antagonists of the peroxisome proliferator-activated receptor gamma (PPARg) signaling pathway (AID 743191; calls by dose curve; also: nearly all actives have a fitted effect of over 30% in size; also: potency is read from the fitted curve at half-maximal effect)
Summary of the method: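 GeneBLAzer PPARg UAS-bla HEK293H cells carrying a UAS-driven beta-lactamase reporter were plated at 3000 cells/well, preincubated 5 h at 37C, then given compound for 17 h at 37C; LiveBLAzer B/G FRET substrate was read after 1 h at room temperature.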

[12] = qHTS assay to identify small molecule antagonists of the peroxisome proliferator-activated receptor gamma (PPARg) signaling pathway - cell viability counter screen (AID 743194); also: nearly all actives have a fitted effect of over 55% in size
Summary of the method: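 PPARg-UAS-bla HEK293H cells were plated, rested 5 h at 37 C, then treated with compounds plus rosiglitazone (50 nM final) for 17 h at 37 C; viability was then read by CellTiter-Glo luminescence after 30 min at room temperature.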

[13] = qHTS assay for small molecule agonists of the antioxidant response element (ARE) signaling pathway - cell viability counter screen (AID 743203; calls by dose curve; also: nearly all actives have a fitted effect of over 55% in size)
Summary of the method: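 ATP content via CellTiter-Glo luminescence served as the viability measure. Cells: ARE-bla HepG2, 2,000 per well. Exposure: 16 hrs, 37C/5% CO2.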

[14] = qHTS assay for small molecule activators of the heat shock response signaling pathway - cell viability counter screen (AID 743209); also: nearly all actives have a fitted effect of over 50% in size
Summary of the method: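 Compounds dissolved in DMSO were added to overnight-plated HSE-bla HeLa cells and left 5 h at 37 C. Cell viability was quantified by luminescence using CellTiter-Glo.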

[15] = target: Estrogen receptor (Homo sapiens) (UniProt P03372); experiment: qHTS assay to identify small molecule agonists of the estrogen receptor alpha (ER-alpha) signaling pathway using the BG1 cell line (AID 743079); details: BG1Luc4E2 cells, ERE-luciferase agonist, 22 h; activation: at 70.3 µM (top of the series); also: nearly all actives have a fitted effect of over 20% in size; also: potency is read from the fitted curve at half-maximal effect
[16] = qHTS assay to identify small molecule antagonists of the estrogen receptor alpha (ER-alpha) signaling pathway using the BG1 cell line (AID 743080; calls by dose curve;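 also: BG1 cells stimulated with 17beta-estradiol alongside compound; nearly all actives have a fitted effect of over 25% in size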; also: potency is read from the fitted curve at half-maximal effect)
Summary of the method: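 Quantitative HTS on the Tox21 10K library: BG1 cells with endogenous ER-alpha and ERE-luciferase reporter, 17beta-estradiol stimulation, 21.5 h compound exposure, luminescence endpoint with parallel fluorescence cytotoxicity counter-read.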

[17] = qHTS assay to identify small molecule antagonists of the estrogen receptor alpha (ER-alpha) signaling pathway using the BG1 cell line - cell viability counter screen (AID 743081);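 also: compound given together with 17beta-estradiol as the ER stimulus; nearly all actives have a fitted effect of over 45% in size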
Aromatase (Homo sapiens) = Aromatase (Homo sapiens) (UniProt P11511); experiment: qHTS assay to identify aromatase inhibitors (AID 743083); also: nearly all actives have a fitted effect of over 55% in size; also: potency is read from the fitted curve at half-maximal effect
[18] = qHTS assay for small molecule agonists of the antioxidant response element (ARE) signaling pathway (AID 743202; active = well fitted activation curve with a large enough effect in the signal ratio in the repeat runs, not every such curve was filed as active; inconclusive = weak or mixed curves, or effect the other way; inactive = no such curve, though single readings can be large or run the other way; the % refers to the signal ratio; also: potency is read from the fitted curve at half-maximal effect)
Summary of the method: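 Following a 16 h, 37 C exposure of reporter HepG2 cells (ARE-driven beta-lactamase, 2,000 cells/well) to compounds, FRET substrate was applied for 2 h at room temperature and fluorescence intensity recorded.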

[19] = qHTS assay for small molecule activators of the heat shock response signaling pathway (AID 743210; active = well fitted activation curve with a large enough effect in the signal ratio in the repeat runs, with a control signal flat, not every such curve was filed as active; inconclusive = weak or mixed curves; the % refers to the signal ratio; also: potency is read from the fitted curve at half-maximal effect)
Summary of the method: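 Heat shock element–beta-lactamase HeLa reporter cells; qHTS with compounds for 5 h at 37 C; detection by FRET substrate fluorescence after 2.5 h at RT.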
% is scaled to controls: 0 for no effect and ±100 for the full control effect.

Aryl hydrocarbon receptor (Homo sapiens), sequence (P35869 whole entry, looked up): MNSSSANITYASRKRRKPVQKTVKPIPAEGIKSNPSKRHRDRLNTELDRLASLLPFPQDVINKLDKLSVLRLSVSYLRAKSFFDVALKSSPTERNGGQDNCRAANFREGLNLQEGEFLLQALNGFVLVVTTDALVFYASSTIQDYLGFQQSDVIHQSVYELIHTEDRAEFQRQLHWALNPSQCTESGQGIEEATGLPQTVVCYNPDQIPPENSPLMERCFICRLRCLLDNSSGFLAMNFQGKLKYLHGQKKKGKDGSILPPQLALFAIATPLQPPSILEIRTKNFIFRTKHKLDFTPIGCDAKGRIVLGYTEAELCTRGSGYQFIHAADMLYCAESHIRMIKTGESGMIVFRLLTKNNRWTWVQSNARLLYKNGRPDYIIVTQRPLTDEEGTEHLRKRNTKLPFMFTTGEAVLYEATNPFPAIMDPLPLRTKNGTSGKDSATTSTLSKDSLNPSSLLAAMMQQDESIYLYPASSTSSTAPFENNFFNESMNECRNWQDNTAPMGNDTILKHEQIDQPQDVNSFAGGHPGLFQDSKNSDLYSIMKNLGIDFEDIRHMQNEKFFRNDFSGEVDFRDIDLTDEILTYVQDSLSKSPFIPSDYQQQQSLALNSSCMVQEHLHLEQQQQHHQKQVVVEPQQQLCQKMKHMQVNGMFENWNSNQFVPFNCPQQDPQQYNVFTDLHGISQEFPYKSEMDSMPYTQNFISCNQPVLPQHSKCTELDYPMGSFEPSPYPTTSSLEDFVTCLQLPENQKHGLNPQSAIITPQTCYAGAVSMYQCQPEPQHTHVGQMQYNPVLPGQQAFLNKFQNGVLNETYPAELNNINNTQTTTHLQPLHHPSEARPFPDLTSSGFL
Estrogen receptor (Homo sapiens), sequence (P03372 whole entry, looked up): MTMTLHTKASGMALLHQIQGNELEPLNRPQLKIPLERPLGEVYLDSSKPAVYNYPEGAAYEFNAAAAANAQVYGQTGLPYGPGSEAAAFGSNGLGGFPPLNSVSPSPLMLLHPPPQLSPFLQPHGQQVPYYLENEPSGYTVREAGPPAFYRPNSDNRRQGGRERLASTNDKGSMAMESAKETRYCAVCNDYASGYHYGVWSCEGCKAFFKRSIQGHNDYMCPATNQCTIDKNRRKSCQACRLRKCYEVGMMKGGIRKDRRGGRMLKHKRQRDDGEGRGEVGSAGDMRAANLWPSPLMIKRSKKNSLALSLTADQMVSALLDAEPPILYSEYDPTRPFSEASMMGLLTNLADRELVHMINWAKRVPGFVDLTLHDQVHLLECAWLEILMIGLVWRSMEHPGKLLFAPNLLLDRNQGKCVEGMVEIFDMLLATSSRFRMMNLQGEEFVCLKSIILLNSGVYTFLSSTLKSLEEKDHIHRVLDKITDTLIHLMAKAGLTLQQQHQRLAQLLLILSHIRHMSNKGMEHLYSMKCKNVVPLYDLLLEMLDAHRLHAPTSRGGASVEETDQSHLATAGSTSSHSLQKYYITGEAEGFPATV
Aromatase (Homo sapiens), sequence (P11511 whole entry, looked up): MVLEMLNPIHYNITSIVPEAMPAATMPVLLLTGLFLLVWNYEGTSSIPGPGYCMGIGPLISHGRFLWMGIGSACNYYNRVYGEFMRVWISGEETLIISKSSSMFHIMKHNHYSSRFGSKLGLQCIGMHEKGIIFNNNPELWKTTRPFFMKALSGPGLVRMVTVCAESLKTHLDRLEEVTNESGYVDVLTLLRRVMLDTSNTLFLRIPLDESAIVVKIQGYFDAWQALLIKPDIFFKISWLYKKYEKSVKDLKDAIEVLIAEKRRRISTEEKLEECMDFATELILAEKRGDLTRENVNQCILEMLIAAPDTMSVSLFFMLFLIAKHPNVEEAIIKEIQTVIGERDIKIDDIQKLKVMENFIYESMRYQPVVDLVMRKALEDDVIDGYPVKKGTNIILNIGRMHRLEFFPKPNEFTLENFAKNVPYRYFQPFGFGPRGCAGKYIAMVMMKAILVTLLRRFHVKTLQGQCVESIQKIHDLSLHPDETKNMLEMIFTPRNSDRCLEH
Peroxisome proliferator-activated receptor gamma (Homo sapiens), sequence (P37231 whole entry, looked up): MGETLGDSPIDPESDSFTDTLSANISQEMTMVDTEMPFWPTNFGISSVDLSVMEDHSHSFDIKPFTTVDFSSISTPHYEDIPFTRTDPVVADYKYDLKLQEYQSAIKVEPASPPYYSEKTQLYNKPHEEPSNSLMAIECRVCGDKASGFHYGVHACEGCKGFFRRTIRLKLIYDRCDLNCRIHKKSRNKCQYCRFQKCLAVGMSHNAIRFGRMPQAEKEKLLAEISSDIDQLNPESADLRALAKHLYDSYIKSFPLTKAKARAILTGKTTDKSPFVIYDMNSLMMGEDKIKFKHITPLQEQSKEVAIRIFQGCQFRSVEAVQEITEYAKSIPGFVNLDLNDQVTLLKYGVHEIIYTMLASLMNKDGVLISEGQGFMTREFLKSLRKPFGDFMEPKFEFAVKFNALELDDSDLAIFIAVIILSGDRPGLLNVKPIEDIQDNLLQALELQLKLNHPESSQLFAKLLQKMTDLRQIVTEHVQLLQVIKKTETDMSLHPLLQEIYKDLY

Cc1occc1C(=O)Nc1ccc(C(=O)N2CCC(F)(F)/C(=C\C(=O)N3CCC(N4CCCCC4)CC3)c3ccccc32)cc1
inactive: outcome [3] | Potency [4] | Potency [5] | Potency [6] | Potency [7] | Potency [8] | Potency [9] | Potency [10] | Potency [11] | Potency [12] | Potency [13] | Potency [14]
active: Potency [1] 17 µM | Potency [2] 19.1 µM

NC(=O)Nc1ccc(Cl)cc1
inactive: Potency [1] | Potency [2] | outcome [3] | Potency [4] | Potency [6] | Potency [15] | Potency [16] | Potency [17] | Potency (Aromatase (Homo sapiens)) | Potency [7] | Potency [8] | Potency [9] | Potency [10] | Potency [11] | Potency [18] | Potency [13] | Potency [14] | Potency [19]

CCOC(=O)CC(=O)C(=O)OCC
inactive: Potency [1] | Potency [2] | outcome [3] | Potency [4] | Potency [5] | Potency [6] | Potency [15] | Potency [16] | Potency [17] | Potency (Aromatase (Homo sapiens)) | Potency [9] | Potency [10] | Potency [12] | Potency [18] | Potency [13] | Potency [14] | Potency [19]

COc1ccc(CCC(=O)c2c(O)cc(O[C@@H]3O[C@H](CO)[C@@H](O)[C@H](O)[C@H]3O[C@@H]3O[C@@H](C)[C@H](O)[C@@H](O)[C@H]3O)cc2O)cc1O
inactive: Potency [1] | Potency [2] | outcome [3] | Potency [4] | Potency [5] | Potency [6] | Potency [15] | Potency [16] | Potency [17] | Potency (Aromatase (Homo sapiens)) | Potency [7] | Potency [9] | Potency [10] | Potency [11] | Potency [18] | Potency [14] | Potency [19]

O=C1OCCN1/N=C/c1ccc([N+](=O)[O-])o1
active: Potency [6] 0.848 µM [inconclusive] | Potency [15] 0.168 µM | Potency (Aromatase (Homo sapiens)) 29.8 µM | Potency [18] 15 µM
inactive: Potency [1] | Potency [2] | outcome [3] | Potency [4] | Potency [5] | Potency [10] | Potency [12] | Potency [14] | Potency [19]

Oc1cc(O)c(Cl)cc1Cl
inactive: Potency [1] | Potency [2] | outcome [3] | Potency [5] | Potency [6] | Potency [15] | Potency [16] | Potency [17] | Potency (Aromatase (Homo sapiens)) | Potency [7] | Potency [9] | Potency [10] | Potency [11] | Potency [13]
active: Potency [19] 50.2 µM

Cc1ccc(S(=O)(=O)NC2CCCCC2)cc1
active: Potency [16] 68.1 µM
inactive: Potency [1] | Potency [2] | outcome [3] | Potency [5] | Potency [6] | Potency [17] | Potency (Aromatase (Homo sapiens)) | Potency [8] | Potency [9] | Potency [10] | Potency [12] | Potency [18] | Potency [13] | Potency [14] | Potency [19]

Cc1cc(O)c(C(C)C)cc1Cl
inactive and 49 µM (active): Potency [5]
inactive: Potency [1] | Potency [2] | outcome [3] | Potency [4] | Potency [6] | Potency [15] | Potency [16] | Potency [17] | Potency (Aromatase (Homo sapiens)) | Potency [7] | Potency [8] | Potency [9] | Potency [18] | Potency [13] | Potency [14] | Potency [19]

O=C(O)C(Cc1cc(I)c(O)c(I)c1)c1ccccc1 (centres undefined)
inactive: Potency [1] | Potency [2] | outcome [3] | Potency [4] | Potency [5] | Potency [6] | Potency [16] | Potency [17] | Potency (Aromatase (Homo sapiens)) | Potency [7] | Potency [8] | Potency [9] | Potency [12] | Potency [18] | Potency [13] | Potency [14] | Potency [19]
active: Potency [11] 37.6 µM

CCn1nc(C)c2c1C(=O)NCC(c1ccc(O)cc1)=N2
inactive: Potency [1] | Potency [2] | outcome [3] | Potency [5] | Potency [6] | Potency [15] | Potency [16] | Potency [17] | Potency (Aromatase (Homo sapiens)) | Potency [7] | Potency [9] | Potency [10] | Potency [14] | Potency [19]

CC(C)c1nnc2ccc(-c3ocnc3-c3cc(F)ccc3F)cn12
inactive: Potency [1] | Potency [2] | outcome [3] | Potency [5] | Potency [6] | Potency [17] | Potency (Aromatase (Homo sapiens)) | Potency [7] | Potency [9] | Potency [10] | Potency [12] | Potency [13] | Potency [14] | Potency [19]
active: Potency [16] 54.5 µM

OC/C(Br)=C(\Br)CO
inactive: Potency [1] | Potency [2] | outcome [3] | Potency [4] | Potency [5] | Potency [6] | Potency [16] | Potency [17] | Potency (Aromatase (Homo sapiens)) | Potency [7] | Potency [8] | Potency [9] | Potency [10] | Potency [11] | Potency [12] | Potency [18] | Potency [19]

COC(OC)(C(=O)c1ccccc1)c1ccccc1
active: Potency [6] 0.0123 µM [inconclusive] | Potency [15] 4.32 µM
inactive: Potency [1] | Potency [2] | outcome [3] | Potency [4] | Potency [5] | Potency [17] | Potency (Aromatase (Homo sapiens)) | Potency [7] | Potency [9] | Potency [10] | Potency [11] | Potency [12] | Potency [18] | Potency [13] | Potency [14] | Potency [19]

CC(C)OCC1CO1 (centres undefined)
inactive: Potency [1] | Potency [2] | outcome [3] | Potency [4] | Potency [5] | Potency [6] | Potency [15] | Potency [16] | Potency [17] | Potency (Aromatase (Homo sapiens)) | Potency [7] | Potency [9] | Potency [10] | Potency [11] | Potency [12] | Potency [18]

CC1CN(c2cc3c(cc2F)c(=O)c(C(=O)O)cn3-c2ccc(F)cc2F)CCN1 (centres undefined)
inactive: Potency [1] | Potency [2] | outcome [3] | Potency [4] | Potency [5] | Potency [6] | Potency [15] | Potency [16] | Potency (Aromatase (Homo sapiens)) | Potency [7] | Potency [8] | Potency [9] | Potency [10] | ratio activity, negative = inhibition [11] 15.7% [at 5.95 µM] | activity change, negative = cytotoxicity [12] 5.03% [at 5.95 µM] | activation [18] 0.815% [at 8.36 µM] | viability change, negative = cytotoxic [13] -0.948% [at 8.36 µM] | activity change, negative = cytotoxicity [14] -28.5% [at 5.95 µM] | activation [19] 0.895% [at 5.95 µM]
